Measured values taken from PubChem BioAssay (NCI).
This is part of a sample that, as a whole, favours compounds with a hit. Of some 83,000 tested, about 20% had one in any assay.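 A percent growth of 40 corresponds to 60% growth inhibition; 0 means no net growth; -100 means all cells died. Active threshold: below 10.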 Active and inactive are the calls of the source.

What was measured:
Assay in all cases: NCI-60 one-dose screen, 48 h (100 = growth as untreated, 0 = no growth, -100 = all killed)
SR leukemia = details: 10 µM unless noted
RPMI-8226 leukemia = details: 10 µM unless noted
OVCAR-8 ovarian = details: 10 µM unless noted
OVCAR-5 ovarian = details: 10 µM unless noted
OVCAR-4 ovarian = details: 10 µM unless noted
SK-OV-3 ovarian = details: 10 µM unless noted
IGROV1 ovarian = details: 10 µM unless noted
OVCAR-3 ovarian = details: 10 µM unless noted
HS 578T breast = details: 10 µM
T-47D breast = details: 10 µM unless noted
BT-549 breast = details: 10 µM unless noted
MDA-MB-435 melanoma = details: 10 µM unless noted
SW-620 colon = details: 10 µM unless noted
MCF7 breast = details: 10 µM unless noted
HCT-116 colon = details: 10 µM unless noted
HCC-2998 colon = details: 10 µM unless noted
KM12 colon = details: 10 µM unless noted
NCI/ADR-RES ovarian = details: 10 µM unless noted

Measured: growth

Clc1ccc(-c2nc(Br)cn3ccnc23)cc1
inactive: SR leukemia 92.2% | RPMI-8226 leukemia 93.4% | OVCAR-8 ovarian 86.8% | OVCAR-5 ovarian 90.4% | OVCAR-4 ovarian 112% | SK-OV-3 ovarian 88.5% | IGROV1 ovarian 74.3% | OVCAR-3 ovarian 82.8% | HS 578T breast 91.3% | T-47D breast 54.4% | BT-549 breast 84.1% | MDA-MB-435 melanoma 111% | SW-620 colon 91.5% | MCF7 breast 64.1% | HCT-116 colon 77.8% | HCC-2998 colon 104% | KM12 colon 86.6%

Cc1nc2ccc(Nc3nc(NCCN4CCOCC4)nc(Nc4ccc(F)cc4)n3)cc2n1Cc1ccccc1
active: SR leukemia 0.147% | RPMI-8226 leukemia 3.11%
inactive: OVCAR-8 ovarian 50.2% | OVCAR-5 ovarian 84.1% | OVCAR-4 ovarian 98.1% | SK-OV-3 ovarian 79% | IGROV1 ovarian 69% | OVCAR-3 ovarian 73.7% | HS 578T breast 40.6% | T-47D breast 53% | BT-549 breast 49.9% | MDA-MB-435 melanoma 52.2% | SW-620 colon 42.4% | MCF7 breast 33.6% | HCT-116 colon 27.9% | HCC-2998 colon 44.5% | KM12 colon 43.4%

O=c1c2sc3ccccc3c2nnn1-c1ccc(F)c(Cl)c1
active: SR leukemia -42% | OVCAR-4 ovarian -5.65% | SK-OV-3 ovarian -8.62%
inactive: RPMI-8226 leukemia 57.3% | OVCAR-8 ovarian 37.7% | OVCAR-5 ovarian 51% | IGROV1 ovarian 21.2% | HS 578T breast 33% | NCI/ADR-RES ovarian 64.5% | T-47D breast 45.9% | BT-549 breast 81.6% | MDA-MB-435 melanoma 72.3% | SW-620 colon 62.3% | MCF7 breast 63.9% | HCT-116 colon 19.9% | HCC-2998 colon 68.7%

CC(=O)c1ccc(-n2c(-c3cc(-c4ccsc4)n[nH]3)n[nH]c2=S)cc1
inactive: SR leukemia 94% | RPMI-8226 leukemia 101% | OVCAR-8 ovarian 98.9% | OVCAR-5 ovarian 97.8% | OVCAR-4 ovarian 105% | SK-OV-3 ovarian 104% | IGROV1 ovarian 107% | OVCAR-3 ovarian 113% | T-47D breast 103% | BT-549 breast 95.3% | SW-620 colon 94% | MCF7 breast 90.4% | HCT-116 colon 98.1% | HCC-2998 colon 99% | KM12 colon 100%

CS(=O)(=O)Nc1cc(-c2cc3ncc(C#N)c(Nc4ccc(Oc5ccccc5)c(Cl)c4)c3s2)cnc1Cl
inactive: SR leukemia 20.5% | RPMI-8226 leukemia 62.7% | OVCAR-8 ovarian 50.6% | OVCAR-5 ovarian 75.9% | OVCAR-4 ovarian 57.6% | SK-OV-3 ovarian 43.4% | IGROV1 ovarian 11% | OVCAR-3 ovarian 50.7% | NCI/ADR-RES ovarian 72.2% | T-47D breast 15.8% | BT-549 breast 51% | MDA-MB-435 melanoma 67.4% | SW-620 colon 48% | MCF7 breast 26.5% | HCT-116 colon 45.1% | HCC-2998 colon 64.5% | KM12 colon 56.8%

CC(C)COC(=O)NC(C)(C)C
inactive: SR leukemia 91.5% | RPMI-8226 leukemia 103% | OVCAR-8 ovarian 103% | OVCAR-5 ovarian 97.9% | OVCAR-4 ovarian 106% | SK-OV-3 ovarian 103% | IGROV1 ovarian 107% | OVCAR-3 ovarian 105% | NCI/ADR-RES ovarian 106% | T-47D breast 99.6% | BT-549 breast 102% | MDA-MB-435 melanoma 107% | SW-620 colon 99.4% | MCF7 breast 90.8% | HCT-116 colon 105% | HCC-2998 colon 97% | KM12 colon 113%

NC(=S)N/N=C(/c1cccs1)C1CC1
inactive: SR leukemia 120% | RPMI-8226 leukemia 63.2% | OVCAR-8 ovarian 67.7% | OVCAR-5 ovarian 90.9% | OVCAR-4 ovarian 82.8% | SK-OV-3 ovarian 103% | IGROV1 ovarian 53.5% | OVCAR-3 ovarian 51.5% | T-47D breast 20.6% | BT-549 breast 97.8% | MDA-MB-435 melanoma 87.4% | SW-620 colon 71.6% | MCF7 breast 22.5% | HCC-2998 colon 96.9% | KM12 colon 105%
active: HCT-116 colon 7.8%

C=CCOc1c(Br)cc(Br)cc1Br
inactive: SR leukemia 34.8% | RPMI-8226 leukemia 38.7% | OVCAR-8 ovarian 74.3% | OVCAR-5 ovarian 76.2% | OVCAR-4 ovarian 63.4% | SK-OV-3 ovarian 64.9% | IGROV1 ovarian 30% | HS 578T breast 42.2% | NCI/ADR-RES ovarian 63.7% | T-47D breast 65.1% | BT-549 breast 67.4% | MDA-MB-435 melanoma 27.2% | SW-620 colon 76.1% | MCF7 breast 40.5% | HCT-116 colon 54.5% | HCC-2998 colon 95.1% | KM12 colon 84.8%

CCc1ccc(-c2ccc(NC3CCCCCC3)nn2)cc1S(N)(=O)=O
inactive: SR leukemia 103% | RPMI-8226 leukemia 99.4% | OVCAR-8 ovarian 102% | OVCAR-5 ovarian 97.5% | OVCAR-4 ovarian 102% | SK-OV-3 ovarian 105% | IGROV1 ovarian 110% | OVCAR-3 ovarian 117% | T-47D breast 103% | BT-549 breast 103% | MDA-MB-435 melanoma 106% | SW-620 colon 98.8% | MCF7 breast 95.2% | HCT-116 colon 103% | HCC-2998 colon 102% | KM12 colon 110%
